Source: PubChem
Pf growth 96h = Primary qHTS for delayed death inhibitors of the malarial parasite plastid, 96 hour incubation; 320,000 tested, 6.9% active; P. falciparum luciferase reporter growth, 96 h; Potency, µM (highest dose often 28.7 µM), for inactives: at the top dose activity change, negative = inhibition, usual class: inhibitors; further: potency means the concentration at half of the fitted maximal effect; on the % scale 0 is the no-effect control and ±100 the full control effect
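Delayed-death screen, second-generation endpoint: infected erythrocytes, 2% hematocrit, 0.05% parasitemia final; 96 hours at 37 C, 5% CO2; luciferase detection reagent; luminescence decrease equals reduced growth.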
HCMV antiviral = qHTS Assay for inhibitors of the human cytomegalovirus (HCMV) | HFF cells, HCMV-luciferase reporter, 72 h; active compounds read low | activity change, negative = inhibition, % at 57.5 µM | 410,000 tested, 4.5% active | AID 1259415, 2018; in the data active means activity change below about -60%; inconclusive means no clear call, values can overlap the other calls; inactive means above about -39%; further: on the % scale 0 is the no-effect control and ±100 the full control effect
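Two-dose cell screen: HFF monolayers treated with compounds and infected with luciferase-expressing HCMV at 1 PFU/cell, 72 h at 37C, then lysed for luciferase measurement.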
Pf growth 48h = Primary qHTS for delayed death inhibitors of the malarial parasite plastid, 48 hour incubation | P. falciparum luciferase growth in erythrocytes, 48 h | Potency, µM (series often up to 28.7 µM), for inactives: at the highest dose activity change, negative = inhibition, most hits filed as inhibitors | AID 504832, 2011 | 310,000 tested, 5.9% active; further: potency means the concentration at half of the fitted maximal effect; on the % scale 0 is the no-effect control and ±100 the full control effect
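First compound was added to culture medium, then infected red cells at 0.1% parasitemia and 2% hematocrit (final). After incubation at 37 C under 5% CO2, luciferase detection reagent was dispensed and light output recorded.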
Cycloheximide cs = Cycloheximide Counterscreen for Small Molecule Inhibitors of Shiga Toxin | cell reporter, cycloheximide protein synthesis inhibition counterscreen | max response, % | 300,000 tested, 12% active | AID 2314, 2010; in the data active means max response mostly above about 13%, no sharp cut-off; inactive means mostly below about 14%; further: read at 38.3 µM for the half of the compounds with a filed dose; 0% is about no effect
Shiga inhibitor = A qHTS for Small Molecule Inhibitors of Shiga Toxin; 290,000 tested, 9.2% active; inhibition, % at 38.7 µM; Vero cells, Shiga toxin protein synthesis inhibition reporter; in the data active means inhibition mostly above about 28%, no sharp cut-off; inactive means mostly below about 43%; further: 0% is about no effect
* hit, by the source's call; i = inactive; ? = inconclusive; . = not tested or not shown; ! = repeats disagree. This is a sample that favours compounds with a hit; in the whole collection about 20% have one here. Unless noted, the call rests on the fitted dose curve; in most records, active means well fitted inhibition curve with a large enough effect; inconclusive means small, poorly fitted or top-dose-only effect, or another doubt; inactive means no such curve, though single readings can be large or run the other way.

SMILES	Pf growth 96h	HCMV antiviral	Pf growth 48h	Cycloheximide cs	Shiga inhibitor
COc1cc2cc(CN(Cc3nnnn3Cc3ccco3)C3CCCCC3)c(=O)[nH]c2cc1OC	.	-21.8	8.28µM*	5.3	-14.5
Cn1c(N)c(C(=O)COC(=O)/C=C/c2cccc(F)c2)c(=O)n(C)c1=O	-83.5%	-29.3	11.7µM*	.	.
COc1ccc(/C=C/C(=O)O)cc1	6.5%	22.2	2.4%	4.7	21.4
O=[N+]([O-])c1ccc(C[n+]2c(-c3ccccc3)cc(-c3ccccc3)cc2-c2ccccc2)cc1	0.928µM*	-62.7*	1.17µM*	.	.
O=C(N/N=C/c1ccc(Br)s1)c1c[nH]c2ccccc12	-26.0%	-38.7	10.1%	46.0*	68.4*
CCOc1ccc(S(=O)(=O)N2CCC(C(=O)NCCc3ccc(OC)c(OC)c3)CC2)cc1	?	-2.3	?	-2.7	-4.4
CCOC(=O)c1c(N)sc(-c2ccccc2)c1C	12.2%	-37.1	53.2%	33.6*	68.0*
O=C(c1ccc(Cl)c(S(=O)(=O)Nc2ccccc2C(=O)N2CCc3ccccc3C2)c1)N1CCc2ccccc2C1	?	29.0	10.4µM*	1.2	-17.0
CCC(C)NC(=O)C1CCN(S(=O)(=O)c2ccc3c(c2)CCCN3C(C)=O)CC1 (configuration not stated)	.	4.2	.	.	.
CC1(C)c2ssc(=S)c2-c2ccccc2N1C(=O)CSC1=NCCS1	11.4%	-33.5	?	-1.0	-11.4
CCN(CC(=O)Nc1ccc(NC(C)=O)cc1)C(=O)CN1C(=O)NC2(CCCC2)C1=O	32.4%	2.3	34.4%	.	.
O=C(Nc1ccc(F)cc1)C1COc2ccccc2O1 (configuration not stated)	96.1%	185.8	64.8%	19.7*	38.6
COc1cc(NC(=O)NC2Cc3ccccc3C2)cc(OC)c1	?	7.0	?	20.5*	52.8*
Cc1ccc(C(C(=O)NC2CCCCC2)N(Cc2ccco2)C(=O)Cn2cnc3ccccc32)cc1 (configuration not stated)	-7.8%	-18.7	11.7µM*	7.3	0.6
COc1ccccc1NC(=O)CSc1nnc(C2CCCCC2)n1N	28.1%	29.2	11.1%	-4.2	7.9
Cc1ccc(-c2cc3ccccc3nc2N2CCOCC2)cc1	-15.7%	-28.6	-15.3%	-2.2	-9.3
Cn1nnc2cc(C(=O)Nc3ccccc3)ccc21	-3.8%	52.0	151.2%	16.2*	32.4
O=C(NNC(=O)C1C2CCC(C2)C1C(=O)O)c1cccc(Cl)c1 (configuration not stated)	19.8%	-36.3	19.3%	19.4*	57.6
Cc1ccc([N+](=O)[O-])c(OCCCN2CCC(Cc3ccccc3)CC2)c1	.	-7.2	.	.	.
O=c1c2ccccc2nc(-c2ccc(Cl)cc2Cl)n1CCCn1ccnc1	?	?	?	-3.5	-0.4
O=C(c1cn(CCOc2ccccc2F)c2ccccc12)C1CCCCC1	.	-8.5	.	.	.
O=C(CC1CCCC1)Nc1nc2ccccc2[nH]1	1.2%	85.1	111.6%	27.8*	56.0
COc1ccc(OC)c(NC(=O)C2(C)CCN2Cc2ccc(SC)cc2)c1 (configuration not stated)	.	-13.0	.	.	.
Cc1cccc(NC(=O)CC2SC(=O)N(c3ccccc3)C2=O)c1 (configuration not stated)	.	14.5	2.7%	10.2	28.5
CC(=O)c1cccc(NC(=O)C2CCCCC2)c1	1.47µM*	0.6	7.9%	0.8	-17.4
SMILES	Pf growth 96h	HCMV antiviral	Pf growth 48h	Cycloheximide cs	Shiga inhibitor
CC(=O)c1cccc(Nc2nn(-c3ccc(OC(F)(F)F)cc3)nc2C(C)=O)c1	.	-12.1	.	.	.
CCS(=O)(=O)c1ncc(N(Cc2ccco2)Cc2ccccc2F)c(C(=O)Nc2cccc(Cl)c2)n1	.	-29.5	.	.	.
Cc1cc2c(cc1C)N(C(=O)CSC1=NCCS1)C(C)(C)c1ssc(=S)c1-2	2.62µM*	-72.0*	6.57µM*	0.8	-10.5
CC(=O)Nc1ccc(NC(=O)C(=O)N/N=C/c2cccnc2)cc1	2.1%	0.0	12.2%	1.3	5.9
COc1ccc(NC(=O)O/N=C/c2ccncc2)cc1	139.8%	-5.6	0.8%	15.3	43.3*
CCn1c(C)nnc1SCC(=O)Nc1ccc(Cl)cc1	-15.8%	-9.4	66.1%	-4.0	-0.7
CC(=O)c1cc(C(C)=O)c(C)[n+](C)c1C	24.2%	9.0	10.4µM*	1.1	5.7
N#CC1c2ccccc2-n2nncc2CN1Cc1cc(Cl)cc(Cl)c1 (configuration not stated)	.	-99.6*	.	.	.
C/C(=N\Nc1nccnc1Cl)c1ccc(Cl)c(Cl)c1	-25.4%	128.0	0.5%	28.7*	.
O=C(Nc1ccc2c(c1)OCO2)C1COc2ccccc2O1 (configuration not stated)	-21.4%	107.7	78.6%	35.8*	107.3*
Cc1ccc(S(=O)(=O)NC(CC(=O)NCC2CCCO2)c2ccccc2)cc1 (configuration not stated)	18.6%	3.2	1.3%	-0.8	21.0
CCCn1c(C)cc(C(=O)COc2ccc(C)nc2[N+](=O)[O-])c1C	-26.4%	-89.0*	21.5%	15.1*	85.0*
Oc1ccc(-c2nc3ccccn3c2NCc2ccco2)cc1	61.1%	26.2	30.2%	35.2*	36.9*
COc1ccc(C(c2nnnn2Cc2cccs2)N2CCN(c3ccc(F)cc3)CC2)cc1OC (configuration not stated)	13.1µM*	20.1	5.86µM*	9.6	3.2
Cc1cc(C)nc(SCc2ccc(C(=O)N/N=C/c3cccc(O)c3O)cc2)n1	4.65µM*	-98.8*	10.4µM*	17.2*	-60.1
COCC(=O)Nc1ccc(N2CCOCC2)c(S(=O)(=O)Nc2ccccc2OC)c1	.	-22.6	.	.	.
Cc1cc(C)c(Cn2c3ccccc3c3cnn(CC(=O)N4CCCCC4)c(=O)c32)c(C)c1	.	12.7	.	.	.
COc1ccccc1NS(=O)(=O)c1cc(NC(=S)NCCN2CCOCC2)ccc1N1CCOCC1	14.7µM*	10.8	?	-1.9	-15.3
CCn1c(C)c(C)c2cc(C(=O)N3CCc4ccccc4C3)ccc21	-15.8%	-85.0*	?	-1.1	11.4
CC(=O)OCc1c(-c2ccccc2)c2cc([N+](=O)[O-])ccc2n1C	-17.2%	-77.2*	6.4%	-0.9	-2.7
O=C(CCC(=O)N(CC(=O)NC1CCCCC1)Cc1cccs1)Nc1nccs1	15.6%	-4.6	-4.3%	-2.8	-9.1
O=C(Cc1ccccc1)Nc1ncccc1Cl	.	-17.3	.	.	.
